Results reported in publication PMC9574860, “Chemical Toolkit for PARK7: Potent, Selective, and High-Throughput” (Journal of Medicinal Chemistry, 2022).
About 400 (5.1%) of roughly 7,900 compounds showed an effect of 50% or more. This excerpt belongs to a sample that is enriched for strong results.

target: Parkinson's disease protein 7 (PARK7/DJ1) (human, UniProt Q99497); experiment: primary screen, percent inhibition; read as competition with a fluorescent probe by fluorescence polarization; higher = more effect of the substance; conditions: 100 µM
Procedure, shortened: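 Fluorescence-polarization probe displacement (JYQ-107, 20 nM final, 2 h) after 2 h preincubation of PARK7 (0.2 μM final) with each fragment at 100 μM final. Read-out ex/em 480/520 nm; remaining activity derived from FP signal loss relative to reference controls.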

Sequence of Parkinson's disease protein 7 (PARK7/DJ1) (Q99497 whole entry, looked up, the tested form may be a part): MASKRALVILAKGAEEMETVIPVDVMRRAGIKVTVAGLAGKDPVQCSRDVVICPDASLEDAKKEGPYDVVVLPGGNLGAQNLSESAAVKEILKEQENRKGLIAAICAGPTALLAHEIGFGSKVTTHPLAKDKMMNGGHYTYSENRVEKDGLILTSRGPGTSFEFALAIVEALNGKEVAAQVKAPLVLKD

SMILES	Inhibition %
C=CC(=O)Nc1ccccc1N1CCNC(=O)C1	10.7%
C=CC(=O)NCCc1nc2c(C)cccc2o1	9.51%
CC(C)N1CCN(c2oc(-c3ccco3)nc2C#N)CC1	10%
COC(=O)c1c(NC(=O)CCl)sc(C)c1C	10.8%
C=CC(=O)NC(CO)C1CCCO1 (stereo not drawn)	6.87%
C=CC(=O)N1CCCC(c2n[nH]c(=O)o2)C1 (stereo not drawn)	1.49%
CC1(C)OB(Cc2cc(F)cc(F)c2)OC1(C)C	6.97%
Cc1oncc1C(=O)CCl	40.2%
O=C(CCl)Nc1nc(-c2ccco2)cs1	21.8%
Cn1nccc1C12CCOCC1O2 (stereo not drawn)	9.22%
O=[N+]([O-])c1ccccc1S(=O)(=O)F	99.1%
N#Cc1nc2cc(N)ccc2s1	55.6%
O=C1CCc2cc(C(=O)CCl)ccc2N1	52.8%
CC1(C)C2CC=C(COCC3CO3)C1C2 (stereo not drawn)	3.87%
C=CC(=O)N1CCC(C)(N2CCOCC2)CC1	10%
COc1cc(C=C(C#N)C(N)=O)ccc1OC(C)C	4.85%
O=C(CCl)NCc1ccc(Cl)s1	15.9%
O=C(CCl)N1c2ccccc2Sc2ccccc21	1.08%
Cc1csc(NS(=O)(=O)c2cccc(S(=O)(=O)F)c2)n1	83.9%
Cn1cnc(NS(=O)(=O)c2ccc(S(=O)(=O)F)cc2)n1	5.05%
O=C(CCl)Nc1cc(Cl)ccc1-n1cncn1	11%
CN1C(=O)C(C#N)=C(N)C12CCCC2	9%

SMILES	Inhibition %
O=C(CCl)Nc1nc2ccc([N+](=O)[O-])cc2s1	6.68%
O=C(c1cccs1)N1CCC(S(=O)(=O)F)CC1	10.8%
Cc1cc(=O)oc2cc(OCC3CO3)ccc12 (stereo not drawn)	7.44%
O=C(CCl)Nc1ccc(N2CCCCC2)nc1	88.9%
CC1(C(=O)Nc2cccc(S(=O)(=O)F)c2)CCOCC1	83.4%
C=CC(=O)N1CC(=O)NC2CCCCC21 (stereo not drawn)	24.2%
O=C(c1ccccc1)N1CCCC(CS(=O)(=O)F)C1 (stereo not drawn)	71.4%
CCOC1CC(c2nc(-c3cccc(B(O)O)c3)no2)C1 (stereo not drawn)	-4.81%
N#Cc1nc(F)ccc1O	55.2%
CN(Cc1ccc(OC(F)F)cc1)C(=O)CCl	51.1%
Cc1cc(NC(=O)CCl)n(-c2ccccc2)n1	29.6%
CC(=O)N(C)Cc1ccc(C(=O)CCl)cc1	79.8%
CCn1nc(C)c(C(=O)CCl)n1	13.1%
CC1(C)OB(c2ccc(N)cc2)OC1(C)C	5.89%
O=C(CCl)N1CCC(C(=O)N2CCCCCC2)CC1	15.1%
CN(Cc1ccc(Cl)c(Cl)c1)C(=O)CCl	43.3%
Cn1cc(C(C)(C)C(=O)Nc2cccc(S(=O)(=O)F)c2)cn1	88.2%
C=CC(=O)NC1(C2CC2)CCOCC1	7.04%
Cc1nc(-c2ccco2)nc(S)c1C(=O)O	1.46%
C=CC(=O)NCC1OCCc2ccccc21 (stereo not drawn)	7.98%
CCN(Cc1ccc2c(c1)OCCO2)C(=O)CCl	17.9%
O=C(CCl)Nc1ccc(Oc2ccccc2)cc1	84.2%

SMILES	Inhibition %
N#Cc1cc(C(=O)O)ccn1	4.99%
Cl.ClCCn1cc(-c2ccccc2)cn1	6.06%
C=CC(=O)N1CCCc2c1nc[nH]c2=O	20.2%
O=C1OCCC1N1CCOC(c2nccs2)C1 (stereo not drawn)	13.9%
Cl.O=C(CCl)c1csc(N2CCCCC2)n1	2.02%
COc1ccccc1COCC1CO1 (stereo not drawn)	4.72%
CC(C)C1NC(=O)C12CCCCCC2 (stereo not drawn)	9.56%
O=C(CCl)Nc1ccc(OC(F)F)c(Cl)c1	45.8%
Cc1ccc(OC2CCCC2)c(B(O)O)c1	2.59%
ClCCCn1cccn1	5.21%
CN1CCC2(CCCN2C(=O)c2cccc(S(=O)(=O)F)c2)CC1	10.6%
CN(Cc1ccco1)c1ccc(C#N)nc1	25.1%
O=C(O)c1ccc(CS)cc1	17.3%
CC(=O)NCc1ccc(S(=O)(=O)F)cc1	32.8%
C=CC(=O)N1CCC(C(=O)NCC(F)(F)F)C1 (stereo not drawn)	4.08%
C=CC(=O)N1CCOCC1c1cccc(F)c1 (stereo not drawn)	2.96%
O=C(CCl)N1CCN(C(=O)Nc2ccccc2)CC1	64.2%
Nc1ccc(NC(=O)Oc2ccccc2)cc1	11.2%
O=C(CCl)Nc1ccccc1Oc1ccccc1	6.38%
O=C(CCl)c1ccccc1	56.6%
O=C(Nc1ccc2c(c1)COC2)c1cccnc1S	2.52%
CC(=O)NCCc1ccc(C(=O)CCl)cc1	70.8%

SMILES	Inhibition %
Cc1cc(C(=O)CCl)c(C)n1-c1ncn[nH]1	60%
Cl.Nc1cccc2cc(S(=O)(=O)F)ccc12	65.6%
CN(c1ccccc1)S(=O)(=O)c1ccccc1S(=O)(=O)F	96.6%
CC(C)(C(=O)CCl)N1C(=O)c2ccccc2C1=O	5.76%
Cc1cc(B2OC(C)(C)C(C)(C)O2)ccc1N	8.63%
O=C(Cn1nc(-c2ccccc2)oc1=O)N1CCSCC1	5.67%
O=C(CN1CCSC1=O)N1CCN(c2ccccc2)CC1	5.93%
C=CC(=O)N1CCC(N(C)C(=O)N(C)C)C1 (stereo not drawn)	28.7%
C=CC(=O)N1CCOC(c2ccc(C(F)(F)F)cc2)C1 (stereo not drawn)	1.86%
O=S(=O)(F)c1ccccc1C(F)(F)F	11.3%
CC1(C)OB(c2ccc(OCCS(C)(=O)=O)cc2)OC1(C)C	-1.19%
CCn1cc(NS(=O)(=O)C=Cc2ccccc2)cn1	81.4%
Cc1ccnc(NS(=O)(=O)c2ccc(S(=O)(=O)F)cc2)c1	16.1%
C=CC(=O)N1CCC(OCC2CC2)CC1	-0.254%
C=CC(=O)N1CCc2ccc(C(=O)O)cc2CC1	4.84%
NS(=O)(=O)c1cccc(NC(=O)CCl)c1	14.7%
O=C(CCl)NCC(=O)c1ccccc1	4.23%
O=C(O)Cc1ccc(NC(=O)CCl)cc1	43.8%
C=CC(=O)N1CCC(C(=O)O)(c2ccccc2)CC1	2.37%
Cc1ccc(C)c(C(=O)Cn2cnc(C#N)n2)c1	-2.83%
COc1ccc(S(=O)(=O)F)cc1C(=O)O	20.2%
C=CC(=O)N(Cc1cncs1)C1CCN(C(C)=O)CC1	5.13%

SMILES	Inhibition %
O=C(CCCl)Nc1ccc(F)cc1	5.87%
CC1(C)OB(CC2CC3(CCOCC3)C2)OC1(C)C	3.09%
O=S(=O)(F)c1coc2ccccc12	10.5%
Cn1ncc(C(=O)Nc2cccc(S(=O)(=O)F)c2)c1C#N	4.68%
COC(C)c1cccc(NC(=O)c2cccnc2S)c1 (stereo not drawn)	4.97%
CC(C)CC(=O)NNS(=O)(=O)c1cccc(S(=O)(=O)F)c1	98.2%
N#Cc1nc(-c2ccc(Cl)c(Cl)c2)oc1N	5.93%
C=CC(=O)N1CCN(c2ccccc2F)CC1	7.53%
CCCc1cc(NC(=O)CCl)n(-c2ccccc2)n1	31.6%
O=C(CCl)Nc1ccccc1C(=O)Nc1ccccc1	10.5%
O=c1onc(-c2ccccn2)n1C1C=CCCC1 (stereo not drawn)	5.08%
CN(Cc1ccccc1)C(=O)C=CC(=O)O	23.5%
c1ccc(OCC2CO2)cc1 (stereo not drawn)	9.6%
COc1cccc(C2CCCN2C(=O)CCl)c1 (stereo not drawn)	2.56%
CC1(c2ccc(S(=O)(=O)F)cc2)OCCO1	6.74%
Nc1ncnc2c1ncn2CCCCl	2.3%
C=CC(=O)N1CC23CCCCC2(COC3)C1 (stereo not drawn)	8.4%
O=C(CCl)N1CCN(Cc2ccc3c(c2)OCCO3)CC1	15.8%
COC(=O)C1CC(S(=O)(=O)F)CN1C(=O)C1CCOCC1 (stereo not drawn)	9.64%
O=c1oc2cc(OCC3CO3)ccc2c2c1CCC2 (stereo not drawn)	10.6%
CC(F)(F)C1(C(=O)Nc2cccc(S(=O)(=O)F)c2)CC1	95.7%
CNC(=O)CNS(=O)(=O)C=Cc1ccccc1	6.07%

SMILES	Inhibition %
O=S(=O)(F)c1ccc(S(=O)(=O)Nc2ccncc2F)cc1	17.6%
c1ccc(N2CCN(CC3OCCO3)CC2)cc1	5.86%
C=CC(=O)NC1CC(NC(=O)C2CCC2)C1 (stereo not drawn)	7.98%
Sc1ncccc1Cl	2.79%
COc1cc2c(cc1NC(=O)CCl)oc1ccccc12	4.67%
CC1CC1C(=O)N1CCCCC1CCS(=O)(=O)F (stereo not drawn)	57.7%
C=CC(=O)Nc1ccc2ccc(=O)n(C)c2c1	7.33%
C=CC(=O)NCc1c(C)noc1C	13.4%
CC1(S(=O)(=O)NC2CN(c3ccc(F)cc3)C2=O)CC1 (stereo not drawn)	10.3%
C=CC(=O)Nc1ccc2c(c1)CCCO2	7.61%
CCOc1cc(C)ccc1S(=O)(=O)n1cccn1	0.108%
CN(C)Cc1ccc(B2OC(C)(C)C(C)(C)O2)s1	5.59%
COc1ccc(C2=CCN(C(=O)CCl)CC2)cc1	78.7%
CCN(c1ccc(C(F)(F)F)c(C#N)n1)C1CCOC1 (stereo not drawn)	8.44%
CCOC(=O)C1CCN(C(=O)CCl)CC1	19.7%
NS(=O)(=O)c1cccc(NC(=O)CCCl)c1	4.37%
CCN(CCC#N)S(=O)(=O)C=Cc1ccccc1Cl	6.99%
C=CC(=O)NCCCC(=O)N1CCc2sccc2C1	10.7%
O=C(CCl)N1CCc2ccccc21	-0.66%
CS(=O)C1(CNC(=O)c2cccc(S(=O)(=O)F)c2)CCC1 (stereo not drawn)	97.3%
CCN(Cc1ccc(Br)s1)C(=O)CCl	12.9%
Cl.O=S(=O)(F)CCNc1ccc(Cl)cc1	66%
